Records with an inconclusive call do not appear. Entries that show only a call come without a potency. A number with no mark means an inactive call. Active and inactive are the calls of the source. Calls come from the whole dose curve.
Potency is the fitted concentration of half-maximal effect.

The experiment in a line: p53 small molecule agonists, cell-based qHTS assay with human liver microsomes: qHTS cell viability counter screen (AID 1963579). Note: nearly all actives have a fitted effect of over 45% in size. The settings on record: p53RE-bla HCT-116 viability, ATP luminescence, 16 h, HLM; series mostly up to 66 µM. The text has this: National Center for Advancing Translational Sciences [NCATS]
Division of Preclinical Innovation [DPI]
U.S. Environmental Protection Agency [EPA]
National Institutes of Environmental Health Sciences [NIEHS]
National Toxicology Program [NTP]
U.S. Food and Drug Administration [FDA]
p53, a tumor suppressor protein, is activated following cellular insult, including DNA damage and other cellular stresses. The activation of p53 regulates cell fate by inducing DNA repair, cell cycle arrest, apoptosis, or cellular senescence. The activation of p53, therefore, is a good indicator of DNA damage and other cellular stresses. […] The activation of the reporter gene under culture conditions can be detected by fluorescence intensity. This cell line was used to screen the Tox21 10K compound library in the condition of presence of human liver microsomes and to identify agonists that activate the p53 signaling pathway after in vitro metabolic activation (Ooka et al., Archive of Toxicology 96:1975-1987, 2022).
Tox21 Assay Protocol Summary:
The p53RE-bla cells were dispensed at 4,000cells/3ul/well in 1536-well black-clear bottom plates. After the assay plates were incubated at 37 C, 5% CO2 incubator for 5 hours, 23 nL of compounds dissolved in DMSO, positive controls or DMSO only was transferred to the assay plate. Following compound addition, 3 uL of human liver microsomes (XenoTech, Kansas City, KS) at final concentration of 0.5 mg/mL and 1uL of B-Nicotinamide adenine dinucleotide 2'-phosphate (NADPH) at final concentration of 0.5 mg/mL were transferred to the assay plate. The plates were incubated at 37 C for 16 hours. 1 uL of LiveBLAzer detection mixture was added to each well and the plates were incubated at room temperature in the dark for 2 h. Fluorescence intensity at 460 and 530 nm emission and 405 nm excitation were measured by an Envision plate reader. For cell viability readout that measures cytotoxicity, 4 ul/well of CellTiter-Glo reagent was added into the assay plates using a Flying Reagent Dispenser. After 30 min incubation at room temperature, the luminescence intensity in the plates was measured using a ViewLux plate reader.
In general terms: Quantitative high-throughput screening tests each substance at several concentrations.
With `O=C(CN1CCN(Cc2ccc3c(c2)OCO3)CC1)N1c2ccccc2Sc2ccccc21`, the Potency entry was “inactive”.

For `OCCN(CCO)CCN(CCO)CCO`, the Potency result is “inactive”.

With `NS(=O)(=O)c1cc(-c2nn[nH]n2)c(NCc2cccs2)cc1Cl`, the Potency entry was “inactive”.

`C=CC/C=C/C`: the Potency result was “inactive”.

For the molecule `CCOc1ccc([N+](=O)[O-])cc1`, the Potency was 41.4 µM (active).

With `Oc1ccc(Nc2ccccc2)cc1`, the Potency entry was “inactive”.

With `CCN1CC(CCN2CCOCC2)C(c2ccccc2)(c2ccccc2)C1=O` (stereo not given), the Potency entry was “inactive”.

In the case of `CCN(CC)CCOC(=O)C(Cc1cccc2ccccc12)CC1CCCO1` (stereo not given), the Potency entry was “inactive”.

In the case of `C[n+]1cc2c3c(ccc2c2ccc4cc5c(cc4c21)OCO5)OCO3`, the Potency was 9.73 µM (active).

`CCCCCCCCCC(=O)OCC`: the Potency entry is “inactive”.

In the case of `Nc1c2c(nc3ccccc13)CCCC2O` (stereo not given), the Potency entry was “inactive”.

Turning to `[Cl][Sc]([Cl])[Cl]`, the Potency entry is “inactive”.

With `COc1ccc(C)cc1[N+](=O)[O-]`, the Potency result is “inactive”.

`CCCn1cnc2c1c(=O)n(CCCCC(C)=O)c(=O)n2C`: the Potency result was “inactive”.

For the molecule `CC(=O)OCC[N+](C)(C)C`, the Potency result is “inactive”.

For the molecule `O=C(CCN1CCN2CCCC2C1)N1c2ccccc2Sc2ccc(Cl)cc21` (stereo not given), the activity change, negative = cytotoxicity is -1.69% [at 13.5 µM].

Consider `C#CC(C)N(C)C(=O)Nc1ccc(Cl)cc1` (stereo not given), for which the Potency result is “inactive”.

Turning to `O=C1[C@H]2CCCC[C@H]2C(=O)N1CCCCN1CCN(c2nsc3ccccc23)CC1`, the Potency entry is “inactive”.

`CC(=O)OC1CCC(C(C)(C)C)CC1` (stereo not given): the Potency entry was “inactive”.

As to `CCOC(=O)C(=O)OCC`, the Potency result is “inactive”.

`CCOc1cccc(N)c1`: the Potency entry is “inactive”.

Consider `CCCCN1C=CN(C)C1`, for which the activity change, negative = cytotoxicity is -6.5% [at 13.5 µM].

For `COc1ccc2[nH]c(S(=O)Cc3ncc(C)c(OC)c3C)nc2n1` (stereo not given), the Potency result is “inactive”.

In the case of `O=C(O)c1ccc(Cl)c(Cl)c1`, the Potency result was “inactive”.

In the case of `O=C(O)CCNC(=O)c1ccccc1`, the Potency result was “inactive”.

Turning to `CC(=O)Oc1ccc(C(C)=O)cc1`, the Potency result is “inactive”.

For the molecule `CCOc1cc(OCC)c(C(=O)CCC(=O)O)cc1OCC`, the Potency entry was “inactive”.

As for `COc1cc(OC)nc(NC(=O)NS(=O)(=O)Nc2ccccc2C(=O)N(C)C)n1`, the Potency result was “inactive”.

For the molecule `CC(C)(C)C1=CC(=O)C(C(C)(C)C)=CC1=O`, the Potency entry is “inactive”.

With `CN1CCN(c2c(F)cc3c(=O)c(C(=O)O)cn4c3c2SCC4)CC1`, the Potency result is “inactive”.

As to `CN1CCN(C2Cc3ccccc3Sc3ccc(Cl)cc32)CC1` (stereo not given), the Potency entry was “inactive”.

`CCCCCCCCCC=O`: the Potency entry was “inactive”.

For `O=C(CCCCC(=O)Nc1c(I)cc(I)c(C(=O)O)c1I)Nc1c(I)cc(I)c(C(=O)O)c1I`, the Potency entry was “inactive”.

For `ClCCl`, the Potency result is “inactive”.

With `Nc1ccc(S(=O)(=O)NC(=O)c2ccccc2)cc1`, the Potency result was “inactive”.

With `CN(C)C(=O)CNC(=O)Cc1ccccc1`, the Potency result is “inactive”.

`O=S(=O)(Cl)c1c(Cl)cccc1Cl`: the Potency result was “inactive”.

As for `NS(=O)(=O)Cc1noc2ccccc12`, the Potency entry was “inactive”.

Regarding `CS(=O)(=O)c1ccc(-c2cn3ccccc3n2)cc1`, the Potency was 17.8 µM (active).

In the case of `Cc1c(N)cccc1Cl`, the Potency result was “inactive”.

For the origin of these results see PubChem BioAssay (Tox21).
